Source: ChEMBL document CHEMBL4513146, “CO-ADD screening of Karazin Kharkiv National University (Ukraine) compounds”
Results with a measured potency or affinity are listed apart.

Legend:
Klebsiella pneumoniae = details: Concentration 32 ug.mL-1;; ASSAY_TEST Inhibition of Bacterial Growth; detection method Absorption (OD600); MEDIA CAMHB; plate type 384well; NBS; CORNING #3640; time 18 hr
Candida albicans = details: Concentration 32 ug.mL-1; ASSAY_TEST Inhibition of Fungal Growth; detection method Absorption (OD530)
Cryptococcus neoformans = details: Concentration 32 ug.mL-1; ASSAY_TEST Inhibition of Fungal Growth; detection method Resazurin; Absorption (OD600-OD570); plate type 384well; NBS; CORNING #3640

SMILES | Inhibition (Klebsiella pneumoniae) [%] | Inhibition (Candida albicans) [%] | Inhibition (Cryptococcus neoformans) [%]
Cc1cccc(C)c1NC(=O)Cn1nc2c(Sc3ccccc3)nccn2c1=O | -1.09 | 0.55 | -9.17
COc1ccc(-n2ccn3c(-c4ccc([N+](=O)[O-])cc4)nnc3c2=O)cc1Cl | 9.41 | 5.76 | -13.11
COc1cccc(-n2ccn3c(SCC(=O)Nc4cc(F)ccc4F)nnc3c2=O)c1 | 6.91 | 7.1 | -8.94
CCC(C)NC(=O)Cn1nc2n(CC(C)C)c(=O)c3ccc(C(=O)NC4CCCCC4)cc3n2c1=O (stereo unspecified) | 0.48 | -1.97 | -14.64
Cc1ccc(-c2noc(Cn3nc4ccc(-c5ccccc5)nn4c3=O)n2)cc1 | 1.24 | 8.52 | -15.81
COC(=O)c1ccc(CN(c2ccc(C)cc2)S(=O)(=O)c2ccc3nnc(C)n3c2)o1 | 8.84 | 0.1 | -13.09
CC(C)c1ccc(Cn2c(=O)c3sccc3n3c(SCc4cccc(C(F)(F)F)c4)nnc23)cc1 | 5.43 | -0.58 | -12.8
O=C(Cn1nc2c(Sc3cccc(F)c3)nccn2c1=O)Nc1cccc(C(F)(F)F)c1 | 14.77 | -0.63 | -9.77
O=C(CSc1nnc2c(=O)n(-c3ccccc3)ccn12)Nc1ccc(F)cc1F | 1.13 | 1.82 | -4.59
COc1ccc(C(=O)CSc2nnc3c(=O)n(-c4ccc(F)c(F)c4)ccn23)cc1OC | 11.04 | 3.34 | -3.67
Cc1ccc(-c2cc3c4nn(CC(=O)Nc5cccc(C)c5C)c(=O)n4ccn3n2)cc1C | 14.55 | 0.02 | -23.37
O=C(Cn1nc2c(SC3CCCCC3)nccn2c1=O)Nc1ccccc1F | 4.58 | 0.33 | -26.33
O=C(Cn1nc2c(Oc3ccccc3)nccn2c1=O)Nc1ccccc1F | -3.78 | -2.47 | -4.07
COc1ccc(-c2cc3c4nnc(SCC(=O)Nc5cccc(C#N)c5)n4ccn3n2)cc1 | 2.25 | 13.14 | -16.67
COc1ccc(NC(=O)Cn2nc3c(Sc4ccccc4)nc4ccccc4n3c2=O)cc1Cl | 5.63 | 1.75 | -17.25
CC(C)CCn1c(=O)c2sccc2n2c(=O)n(CC(=O)N(C)c3ccccc3)nc12 | 0.74 | -2.64 | -16.67
O=C(Cn1nc2ccc(-c3ccc(Cl)cc3)nn2c1=O)N1CCN(c2ccccc2F)CC1 | 1.3 | 2.81 | -11.05
CCc1ccc(NC(=O)Cn2nc3cc(C)nc(Nc4ccc(C)c(F)c4)n3c2=O)cc1 | 10.82 | 3.74 | -2.27
CC(C)c1nnc2c(=O)n(CC(=O)Nc3ccc(Br)cc3F)c3ccccc3n12 | 12.63 | 1.97 | -15.71
CC(=O)c1ccc(NC(=O)Cn2c(=O)c3nnc(C(C)C)n3c3ccccc32)cc1 | 9.51 | 0.56 | -14.82
COc1cc(-c2nnc3c(=O)n(Cc4ccc(Cl)cc4)ccn23)cc(OC)c1OC | 11.02 | -0.08 | -21.41
COc1ccc(CNC(=O)CSc2nnc3c4cc(-c5ccccc5)nn4ccn23)cc1 | 15.76 | 0.38 | -28.39
Cc1ccc(F)cc1NC(=O)CSc1nnc2ccc(C(=O)Nc3cccc(F)c3)cn12 | 2.35 | -0.79 | -3.99
COc1cc(NC(=O)C(C)Sc2nnc3c(=O)n(-c4ccccc4OC)ccn23)cc(OC)c1 (stereo unspecified) | 11.13 | 1.4 | -7.6
O=C(CSc1nnc2c(=O)n(-c3ccc(Br)cc3)ccn12)c1ccc(F)cc1 | 7.31 | 5.26 | -8.48
COc1cccc(-n2ccn3c(SCC(=O)c4ccc(F)cc4)nnc3c2=O)c1 | 12.25 | 2.59 | -11.08
Cc1nnc2c(=O)n(CC(=O)Nc3ccc(Cl)cc3)c3ccccc3n12 | 4.43 | -0.59 | -11.19
